Hits are enriched below; roughly 2.9% of the tested compounds scored in any of these assays.
proKLK7 act: proKLK7 (human) activation, primary screen | P49862 | activation, % at 7 µM | purified proKLK7, EDANS-DABCYL substrate fluorescence; 100% is mature enzyme control, 0% vehicle | 370,000 compounds, 0.9% hits;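 active means activation above the mean of all tested compounds plus 3 SD, computed per campaign excluding outliers beyond control limits, cut at about 13% in these data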
PLCg1 inh: inhibitors of human phospholipase C gamma1 | AID 720700 | P19174 | inhibition, % at 12.2 µM | purified PLC-gamma1, fluorogenic substrate, fluorescence | 370,000 compounds, 0.84% hits; in the data active means inhibition above about 9.5%
PLCb3 inh: blocks human PLC-beta3 enzyme activity | 370,000 compounds, 0.18% hits | Q01970 | inhibition, % at 12.2 µM | Purified PLC-beta3, fluorogenic substrate, fluorescence | AID 720704; in the data active means inhibition above about 11%;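 further: 0% = median of compound wells on plate and 100% = full blocker control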
ADAM17 inh: ADAM17 inhibition, QFRET primary screen; 370,000 compounds, 0.83% hits; recombinant ADAM17, EDANS/DABCYL FRET peptide cleavage; inhibition, % at 6.95 µM;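 active means inhibition above the mean of compounds lying between control limits plus 3 SD, set per campaign, cut at about 8.5% in these data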;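 further: 0% = DMSO-only wells as the low control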
ADAM10 inh: inhibits human ADAM10. recombinant ADAM10, EDANS/DABCYL FRET peptide cleavage, 3 h. inhibition, % at 7 µM. O14672. 370,000 compounds, 0.62% hits;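 active means inhibition above a per-campaign cutoff equal to the mean of compounds falling between control-based bounds plus 3 SD, cut at about 20% in these data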;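 further: 0% = DMSO wells while the 100% control is not disclosed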
ADAM10 confirm: confirmation of inhibitors of human ADAM10; shares compounds with ADAM10 inh; inhibition, % at 6.95 µM; 2,100 compounds, 1% hits; AID 743208; ADAM10 QFRET peptide cleavage, EDANS fluorescence;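 active means inhibition above about 20% chosen separately for each screening run, limit read from the data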;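 further: 0% = DMSO wells and 100% = marimastat wells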
ADAM17 counter: counter-screen for ADAM10 exosite inhibitors: inhibitors of human ADAM17. inhibition, % at 6.95 µM. shares compounds with ADAM10 inh. AID 743214. ADAM17 QFRET peptide cleavage, EDANS fluorescence. 2,100 compounds, 0.5% hits;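 active means mean triplicate inhibition above the solvent-only control wells' mean plus 3 SD, cut at about 12% in these data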;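 further: 0% = DMSO wells and 100% = marimastat wells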
ADAM10 ctr: inhibits human ADAM10 in ADAM17 exosite counter-screen; shares compounds with ADAM17 inh; inhibition, % at 6.95 µM; 2,900 compounds, 47% hits; AID 743256; recombinant ADAM10, EDANS/DABCYL FRET peptide cleavage, 3 h;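 active means mean inhibition over the triplicate runs exceeds the activity threshold set in the earlier primary screen, cut at about 20% in these data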;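 further: 0% = DMSO wells and 100% = marimastat wells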
ADAM17 confirm: human ADAM17 inhibition, confirmation | recombinant ADAM17, EDANS/DABCYL QFRET peptide cleavage | AID 743257 | inhibition, % at 6.95 µM | shares compounds with ADAM17 inh | 2,900 compounds, 65% hits;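 active means mean inhibition across replicates above the hit cutoff set in the primary screen, cut at about 8.5% in these data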;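 further: 0% = DMSO wells and 100% = marimastat wells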
An asterisk follows results filed as active; x = not tested or not shown.

SMILES | proKLK7 act | PLCg1 inh | PLCb3 inh | ADAM17 inh | ADAM10 inh | ADAM10 confirm | ADAM17 counter | ADAM10 ctr | ADAM17 confirm
CCOc1ccc(C(=O)NCCO)cc1 | -1 | -3 | 1 | -2 | -2 | x | x | x | x
CN1CCS/C1=C\C=C1/SC(=S)N(CC(=O)O)C1=O | 0 | -12 | -17 | 10* | 25* | 2 | 0 | 17 | 11*
COc1ccc(C2CC(c3ccccc3)=NN2C(=O)COC(=O)c2cccnc2Cl)cc1 (stereo not given) | 1 | 3 | 0 | 8.9* | 20* | 5 | 1 | 14 | 9.3*
CC(C)Nc1nc(-c2ccccc2F)c2sc(-c3ccccc3)cc2n1 | -10 | -39 | -59 | -26 | -86 | x | x | x | x
CC(=O)N1c2ccc(S(=O)(=O)N3CCCC3C(=O)NCc3ccc(Cl)cc3)cc2CC1C (stereo not given) | 0 | 0 | 2 | 0 | -10 | x | x | x | x
COc1ccc(/C=N/NC(=O)c2ccc3ccccc3c2)cc1OS(=O)(=O)c1ccc(NC(C)=O)cc1 | -25 | -38 | -45 | 0 | -3 | x | x | x | x
CCOc1cc(S(=O)(=O)Nc2cc(C)cc(C)c2)ccc1Cl | 0 | 8 | 4 | 20* | 36* | 3 | 1 | 27* | 15*
CC(O)(c1ccc(F)c(F)c1)c1nc(-c2ccc3ccccc3c2)cs1 (stereo not given) | 1 | 5 | -1 | 22* | 44* | 7 | 3 | 17 | 9.4*
COC(=O)[C@]12C[C@H](CC(=O)NCc3cccc(C(F)(F)F)c3)C(=O)N(CCc3ccc(OC)c(OC)c3)C1=C[C@H](C(C)C)O[C@@H]2C1CC1 | 0 | 1 | 1 | 13* | 22* | 0 | 0 | 22* | 8.9*
Cc1ccc(S(=O)(=O)NCC(=O)NCc2cc(=O)n(C)c(=O)n2C)cc1C | 1 | 1 | 1 | -3 | 13 | x | x | x | x
COc1ccc(S(=O)(=O)n2nc(-c3ccc(Cl)cc3)cc2N)cc1 | 0 | 9 | 6 | 9.0* | 21* | 3 | 1 | 15 | 8.9*
Oc1ccccc1N=Nc1nc(-c2ccccc2)c(-c2ccccc2)[nH]1 | 0 | 7 | 2 | 9.9* | 26* | 5 | 2 | 28* | 12*
CC(C)(C)c1ccc(C(=O)NC(=S)N2CCOCC2)cc1 | 0 | -2 | -5 | 0 | -16 | x | x | x | x
COCc1[nH][nH]c(=O)c1C=Nc1ccc(Cl)cc1 | -1 | -1 | 5 | 3 | 5 | x | x | x | x
O=C(NCCNS(=O)(=O)c1ccccc1Cl)c1cc(OCC(F)(F)F)ccc1OCC(F)(F)F | 0 | 2 | 1 | 2 | 6 | x | x | x | x
CC(C)(C)c1ccc(-c2cc(-c3ccccc3O)[nH]n2)cc1 | 0 | 4 | -1 | 17* | 34* | 11 | 4 | 22* | 11*
COc1cc(-c2nnc(COc3ccc4ccccc4c3)o2)cc(OC)c1OC | 0 | 4 | 0 | 10* | 21* | 8 | 3 | 22* | 15*
COc1ccc(C(C)=O)cc1CC1(C)C(=O)Nc2ccc(-c3cccc(C(F)(F)F)c3)cc21 (stereo not given) | 0 | 2 | -3 | 9.8* | 27* | 9 | 3 | 24* | 14*
CCOc1cc(/C=N/O)cc(Br)c1OCc1ccc(Cl)cc1 | 1 | 2 | -2 | 8.9* | 25* | 6 | 3 | 52* | 21*
CCCCC[C@@H](C)N1C[C@@H](COCc2ccccc2)Oc2cc(N3CC[C@H](O)C3)ccc2S1(=O)=O | 0 | -1 | 0 | 9.1* | 22* | 11 | 3 | 34* | 18*
Cc1ccc(NC(=O)c2nnn(CC(=O)Nc3ccccc3)c2N)cc1C | 0 | 0 | -3 | -4 | -4 | x | x | x | x
CC(C)(C)OC(=O)N1CCC(N[C@@H](Cc2ccccc2)C(=O)NCCc2c[nH]c3ccccc23)(C(=O)NC2CCCCC2)CC1 | x | 8 | 3 | 10* | 24* | 7 | 1 | 34* | 19*
CCC(=O)NC(=S)Nc1cccc(NC(=O)c2ccccc2C)c1 | 0 | 3 | 4 | -1 | 11 | x | x | x | x
Cc1ccccc1Cn1ccc(NC(=O)c2cnn3c(C(F)(F)F)cc(-c4ccco4)nc23)n1 | 0 | -2 | -4 | -2 | 6 | x | x | x | x
Cc1ccc(S(=O)(=O)N2CCC(=O)N([C@H](COC(=O)Nc3ccccc3)Cc3ccccc3)CC2)cc1 | 1 | 3 | 3 | 8.9* | 20* | 3 | 1 | 19 | 13*
SMILES | proKLK7 act | PLCg1 inh | PLCb3 inh | ADAM17 inh | ADAM10 inh | ADAM10 confirm | ADAM17 counter | ADAM10 ctr | ADAM17 confirm
Cc1ccn(CC(=O)N2CCCC(C(=O)c3cccc4ccccc34)C2)n1 (stereo not given) | 0 | -3 | -8 | -5 | -6 | x | x | x | x
Oc1ccc2ccccc2c1CN1CCCCC1 | -5 | -3 | -10 | -28 | -110 | x | x | x | x
Cc1ccc(-n2nnnc2SCC(=O)c2cc(C)n(-c3cc(C)on3)c2C)c(C)c1 | 0 | -2 | -7 | 15* | 24* | 3 | 2 | 19 | 11*
Fc1ccc(NC(=S)NC2CC3CCC(C2)N3Cc2ccco2)cc1 (stereo not given) | 0 | 1 | 0 | -3 | -2 | x | x | x | x
O=C(/C=C/c1ccc(Cl)cc1Cl)NCCSc1ccccc1 | 0 | 4 | 3 | 11* | 25* | 6 | 2 | 23* | 17*
O=C(OC(C(=O)Nc1cccc(C(F)(F)F)c1)c1ccccc1)C1CCCCC1 (stereo not given) | 0 | 2 | 3 | 12* | 25* | 9 | 3 | 20* | 13*
CC(C)=C[C@H]1C[C@H](C)[C@H]2CC[C@H](C)c3c(O[C@@H]4OC[C@@H](O)[C@H](O)C4O)c(O)c(C)c1c32 (stereo not given in full) | 1 | 3 | 5 | 21* | 30* | 6 | 3 | 15 | 9.1*

From PubChem
